Our source for the AC50 and activity, negative = inhibition values is PubChem BioAssay AID1851 (National Center for Advancing Translational Sciences (NCATS), 2009).

The structures appear in SMILES notation. Screen size: about 16,000 compounds; about 5,800 (36%) were called active. About 23% were inconclusive and are not listed. The list shows a part of the results. A number with no mark means an inactive call. Calls follow the shape of the dose curve; as a rule, active = well fitted curve in the direction sought with a large enough effect; inconclusive = small, poorly fitted or top-dose-only effect, or effect the other way; inactive = no such curve, though single readings can be large or run the other way.
% is scaled to controls: 0 for no effect and ±100 for the full control effect.

Cytochrome P450 2C19 (Homo sapiens), sequence (P33261 whole entry, looked up): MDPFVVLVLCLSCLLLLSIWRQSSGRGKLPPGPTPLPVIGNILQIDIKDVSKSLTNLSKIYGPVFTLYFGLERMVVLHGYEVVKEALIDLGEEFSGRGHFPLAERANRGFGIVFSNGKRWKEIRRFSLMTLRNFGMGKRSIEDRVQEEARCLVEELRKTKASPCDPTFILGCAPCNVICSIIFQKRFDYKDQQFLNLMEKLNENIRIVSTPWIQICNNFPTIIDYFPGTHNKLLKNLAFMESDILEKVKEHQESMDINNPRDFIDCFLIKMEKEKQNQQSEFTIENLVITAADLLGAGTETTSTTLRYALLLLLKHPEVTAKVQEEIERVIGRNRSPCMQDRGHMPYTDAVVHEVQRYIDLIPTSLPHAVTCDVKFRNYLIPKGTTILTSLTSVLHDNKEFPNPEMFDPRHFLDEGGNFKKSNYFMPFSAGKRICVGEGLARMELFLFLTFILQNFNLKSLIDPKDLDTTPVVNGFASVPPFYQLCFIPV

This test concerns the target Cytochrome P450 2C19 (Homo sapiens) (UniProt P33261). Briefly: Cytochrome panel assay with activity outcomes. The settings on record: recombinant CYP, pro-luciferin dealkylation, luminescence, p450-cyp2c19; series mostly up to 57.1 µM.
Turning to `Cn1c(=O)c(-c2ccc(F)cc2)nc2cnc(N3CCOCC3)nc21`, the AC50 result was “inactive”.

In the case of `Cc1nn(C(=O)c2ccco2)c(C)c1Sc1ccccc1`, the AC50 was 6.31 µM (active).

As to `COc1cccc(Nc2ncc3ncc(=O)n(CCC#N)c3n2)c1`, the AC50 entry is “inactive”.

For the compound `CC(=O)OCC(=O)[C@@]1(O)[C@H](C)C[C@@H]2[C@H]3CCC4=CC(=O)C=C[C@]4(C)[C@]3(F)[C@@H](O)C[C@@]21C`, the AC50 result is “inactive”.

Regarding `COC(=O)[C@H]1C[C@@H]1[C@H](NC(=O)c1cccnc1)c1ccccc1`, the AC50 entry was “inactive”.

Take `COC(=O)[C@H](C)[C@@H]1C[C@@]1(C)[C@@H](NC(=O)OCc1ccccc1)c1ccccc1`: the AC50 was 0.316 µM (active).

In the case of `COc1ccc(NC(=O)CSc2nnc(C3CC3)n2-c2ccccc2)cc1`, the AC50 is 20 µM (active).

As for `O=C(c1ccco1)N1CCC[C@@]2(CCN(c3ccncc3)C2)C1`, the AC50 result was “inactive”.

In the case of `CCOC(=O)C1CCCN(C(=O)CCn2nc(-c3ccccc3)ccc2=O)C1` (stereo not given), the AC50 entry is “inactive”.

For `COc1cccc(-c2nc(NCc3ccccc3OC)c3ccccc3n2)c1`, the AC50 is 7.94 µM (active).

Take `CO[C@]1(C2=NCCN2)COc2ccccc2O1`: the AC50 entry was “inactive”.

In the case of `Cc1sc(NC(=O)C2CCCCC2)c(C#N)c1-c1ccccc1`, the AC50 is 2.82 µM (active).

For `Cc1ccc(SCCNC(=O)c2ccc(C)c(S(=O)(=O)Nc3ccccc3C)c2)cc1`, the AC50 was 2.51 µM (active).

Take `CCOC(=O)C1=C(C)C(c2ccccc2OC)NC(=S)N1` (stereo not given): the AC50 was 5.62 µM (active).

Regarding `COc1cc(C(=O)NC(=S)Nc2cccc(-c3cc4ccccc4oc3=O)c2)cc(OC)c1OC`, the AC50 is 5.01 µM (active).

As for `COc1ccc(/C=N\NC(=O)C2C(=O)NCC2c2ccccc2)cc1O` (stereo not given), the AC50 result is “inactive”.

Regarding `O=C(O)[C@@H]1[C@@H](C(=O)Nc2ncccn2)[C@@H]2C=C[C@@H]1O2`, the activity, negative = inhibition was 0.77% [at 11.4 µM].

Consider `O=S(=O)(c1ccccc1)c1cnn2c(C(F)(F)F)cc(-c3ccc(F)cc3)nc12`, for which the AC50 result is “inactive”.

Consider `COc1cc(=O)n2c(n1)SCCC2`, for which the AC50 result is “inactive”.

`CCn1c(SCC(=O)Nc2nc3ccc(C)cc3s2)nc2c(c1=O)SC(C)C2` (stereo not given): the AC50 was 2.82 µM (active).

For the compound `c1cncc(-c2cncnc2NCc2cccs2)c1`, the AC50 result was “inactive”.

Regarding `O=C(O)[C@@H]1CCCNC1`, the AC50 result was “inactive”.

For `O=C1c2ccccc2C(=O)N1CCCSc1ccccc1`, the AC50 is 0.631 µM (active).

Regarding `COc1ccc(NS(=O)(=O)c2cc(-c3nnnn3C)ccc2OC)cc1`, the AC50 was 14.1 µM (active).

As to `CN1CCN(c2nc(-c3ccccc3)cc(C(F)(F)F)n2)CC1`, the AC50 is 8.91 µM (active).
